Data on 48 molecules can be found in PubChem BioAssay AID1851 (National Center for Advancing Translational Sciences (NCATS), 2009).

Screen size: about 16,000 compounds; about 5,800 (36%) were called active. Another 23% or so got no clear call; they are omitted. The list shows a part of the results. Values without a mark were called inactive. Calls come from the whole dose curve; as a rule, active = well fitted curve in the direction sought with a large enough effect; inconclusive = small, poorly fitted or top-dose-only effect, or effect the other way; inactive = no such curve, though single readings can be large or run the other way.
% is set by controls: 0 for no effect and ±100 for the full control effect.

For this assay, the target named is Cytochrome P450 2C19 (Homo sapiens) (UniProt P33261). The assay can be described thus: Cytochrome panel assay with activity outcomes. Particulars: recombinant CYP, pro-luciferin dealkylation, luminescence, p450-cyp2c19; series mostly up to 57.1 µM; activity, negative = inhibition: at the top concentration.
Sequence of Cytochrome P450 2C19 (Homo sapiens) (P33261 whole entry, looked up): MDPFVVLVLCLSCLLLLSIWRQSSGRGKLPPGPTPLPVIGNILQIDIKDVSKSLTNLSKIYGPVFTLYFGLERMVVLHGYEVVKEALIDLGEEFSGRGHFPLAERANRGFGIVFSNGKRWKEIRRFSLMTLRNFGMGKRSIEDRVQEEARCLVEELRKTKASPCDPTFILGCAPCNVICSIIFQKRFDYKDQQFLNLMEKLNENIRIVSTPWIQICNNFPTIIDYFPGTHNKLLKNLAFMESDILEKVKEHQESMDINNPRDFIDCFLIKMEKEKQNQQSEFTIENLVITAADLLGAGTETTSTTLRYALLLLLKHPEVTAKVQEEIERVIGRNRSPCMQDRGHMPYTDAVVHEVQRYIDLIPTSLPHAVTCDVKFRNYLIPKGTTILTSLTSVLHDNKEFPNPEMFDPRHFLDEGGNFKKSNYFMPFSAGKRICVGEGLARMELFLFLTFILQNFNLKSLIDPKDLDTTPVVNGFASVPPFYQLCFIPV
Broadly, the AC50 is the midpoint of the concentration-response curve, whichever way the signal moves. For the molecule `COc1ccc(CC(=O)NC(=S)Nc2ccc(S(=O)(=O)NC(C)(C)C)cc2)cc1`, the AC50 is 25.1 µM (active).

Turning to `COc1ccc(C(=O)NCCCN2CCOCC2)cc1OC`, the “activity, negative = inhibition” value is -12.1%. As to `O=C(O)[C@H]1[C@H](C(=O)O)[C@H](C(=O)O)C[C@@H]1C(=O)O`, the activity, negative = inhibition was 24.8% [at 11.4 µM]. On the same count and under the same terms, to `CN1CCN(c2ncncc2-c2ccc(C(=O)N(C)C)cc2)CC1` belongs -10.9%. Turning to `O=C(O)[C@@H]1CCCN1Cc1cc2ccccc2c2ccccc12`, the “activity, negative = inhibition” value was 31.6% [at 11.4 µM]. As to `N#CC1=C(SCC(N)=O)NC2=C(C(=O)c3ccccc32)C1c1ccc(Cl)cc1` (stereo not drawn), the AC50 is 3.98 µM (active). As to `CC(C)N1CCN(c2ccc(OC[C@@H]3CO[C@@](Cn4cncn4)(c4ccc(Cl)cc4Cl)O3)cc2)CC1`, the activity, negative = inhibition is 7.39% [at 25.6 µM]. Still for that read-out and setting: with `CC(C)c1ccc(-c2nnn(CCC(=O)O)n2)cc1` the figure was -25.8%. As for `COCCn1c(=O)c(-c2ccc(OC)cc2)nc2cnc(N3CCOCC3)nc21`, the AC50 entry is “inactive”. Same read-out and setting: with `c1cn(-c2ccnc(-c3ccc4c(c3)OCO4)n2)cn1` the figure was 10 µM (active); with `NC(=O)c1ccc([N+](=O)[O-])cc1SCc1ccccc1`, 10 µM (active); with `CS(=O)(=O)Nc1cccc(-c2cncnc2NCc2cccnc2)c1`, 3.16 µM (active).

As for `CCOc1ccc(NC(=O)c2ccc(OC)cc2)cc1`, the “activity, negative = inhibition” value is -12.6%. Turning to `c1ccc2c(Nc3ccncc3)nc(-c3ccoc3)nc2c1`, the AC50 is 20 µM (active).

`COc1ccc(/C(C)=N/NC(=O)c2ccc(CSc3cccc4cccnc34)cc2)cc1OC`: the AC50 is 2.51 µM (active). Regarding `Fc1ccc(-c2csc(N3CCC(c4ccccc4)C3)n2)cc1` (stereo not drawn), the AC50 was 11.2 µM (active). In the case of `O=c1[nH]c2ccccc2n1CCCN1CCN(C(c2ccccc2)c2ccccc2)CC1`, the “activity, negative = inhibition” value was -46.5%.

In the case of `COc1cccc(C(=O)N2N=C(c3cccc(OC)c3)CC2(O)C(F)(F)F)c1` (stereo not drawn), the AC50 is 0.794 µM (active). `CCOC(=O)CCc1c(C)nc2ncnn2c1C`: the “activity, negative = inhibition” value was -27.2%. For the molecule `CCOc1cc(/C=C2/SC(=O)N(CC(=O)N3CCc4ccccc4C3)C2=O)ccc1OCC(=O)O`, the “activity, negative = inhibition” value is 2.89%. On to `c1csc(CNc2ncncc2-c2ccoc2)c1`, for which the AC50 is 15.8 µM (active).

For the molecule `COc1ccccc1-c1cc(Nc2ccn[nH]2)ncn1`, the AC50 is 6.31 µM (active). Regarding `CC(C)=CCC/C(C)=C/CO/N=C1/[C@H]2O[C@@H]2[C@@H](O)[C@H]2[C@H]1CCn1c(=O)n(Cc3cc4c(cc3Cl)OCO4)c(=O)n12`, the activity, negative = inhibition was 9.01% [at 11.4 µM]. On the same count and under the same terms, to `NC[C@H]1O[C@H](n2cnc3c(N)ncnc32)C[C@@H]1O` belongs 7.59% [at 11.4 µM]. On to `CC(=O)N(CC(O)CN(C(C)=O)c1c(I)c(C(=O)NC[C@@H](O)CO)c(I)c(C(=O)NC[C@@H](O)CO)c1I)c1c(I)c(C(=O)NC[C@@H](O)CO)c(I)c(C(=O)NC[C@@H](O)CO)c1I`, for which the activity, negative = inhibition was -17% [at 25.6 µM]. On to `CCCCC(=O)Nc1ccc(C)c(O)c1`, for which the AC50 was 15.8 µM (active). Turning to `CCOC(=O)c1cc(-c2ccccc2)sc1NC(=O)C(C)(C)C`, the “activity, negative = inhibition” value is 0.519%. On the same count and under the same terms, to `Cc1nc2ccccn2c1/C(O)=C1\C(=O)C(=O)N(CCCn2ccnc2)C1c1ccncc1` (stereo not drawn) belongs -21.1%; to `CN1CCN(c2ncc3nc(-c4cn(C)c5ccccc45)c(=O)n(-c4ccccc4)c3n2)CC1`, -27.7%. Still for that read-out and setting: with `CCOC(=O)c1[nH]c(C(=O)O)c(CCC(=O)OC)c1C` the figure was -4.44%.

Consider `COc1cccc([C@H]2Oc3ccc(OC)cc3/C(=N\O[C@@H](C)c3cn([C@H](CO)Cc4ccccc4)nn3)[C@@H]2O)c1`, for which the “activity, negative = inhibition” value was -44.2% [at 11.4 µM]. Still for that read-out and setting: to `N#Cc1cccc(-c2nc3cnc(N4CCOCC4)nc3n(C3CC3)c2=O)c1` belongs -17.4%. Consider `N#C/C(=C\c1ccc(Cl)cc1)c1nc2ncccc2[nH]1`, for which the AC50 is 25.1 µM (active). On the same count and under the same terms, with `O=S(=O)(c1ccc(F)cc1)n1ccc(-c2cnc(-c3ccccc3)s2)n1` the figure was 8.91 µM (active). Turning to `CCN1C(=O)[C@H]2[C@H]3[C@H](O)[C@H](O)C/C(=N/O[C@@H]4O[C@@H](COC(C)=O)[C@@H](OC(C)=O)[C@@H](OC(C)=O)[C@H]4OC(C)=O)[C@@H]3CC[C@@H]2C1=O`, the “activity, negative = inhibition” value is 13.6% [at 11.4 µM]. As to `C=CCn1c(SCC)nc2sc3c(c2c1=O)CCc1ccccc1-3`, the AC50 is 8.91 µM (active).

Turning to `CCOC(=O)CSC1=C(C#N)C(C)C2=C(CCCC2=O)N1` (stereo not drawn), the AC50 is 0.708 µM (active).

For `Cc1ccc(C(=O)Nc2cc(Cl)ccc2OC(=O)c2ccc(C)cc2)cc1`, the AC50 is 11.2 µM (active). Turning to `COC(=O)C/C=C\[C@@H](C)[C@@H](/C=N\O[C@@H](C)CN1CCCc2nc(C)c(C)cc21)NS(=O)(=O)c1ccc(C)cc1`, the activity, negative = inhibition was -27.4% [at 11.4 µM].

As for `O=C(c1ccccc1)c1ccc(OCC(O)CN2CCN(Cc3ccccc3)CC2)cc1` (stereo not drawn), the AC50 is 4.47 µM (active). Consider `CN(C)c1ccc(-c2cncnc2NCCc2cnc[nH]2)cc1`, for which the AC50 is 0.0794 µM (active). As for `Cc1ccccc1-n1ncc2c(SCC(=O)N3c4ccccc4CC3C)ncnc21` (stereo not drawn), the AC50 is 7.08 µM (active). On the same count and under the same terms, to `Nc1ccc(Nc2ccccc2)cc1` belongs 10 µM (active). In the case of `CC1=CC(=O)C=CC1(C)C(Cl)(Cl)Cl` (stereo not drawn), the AC50 was 25.1 µM (active). The same measure, in the same setting: to `Cc1ccc(C2Nc3ccccc3C(=O)N2Cc2ccco2)cc1` (stereo not drawn) belongs 2.82 µM (active). For `Cc1ccc(NC(=O)CCc2ccc(S(=O)(=O)NC3CCCCC3)cc2)cc1`, the AC50 is 15.8 µM (active).

With `CCCn1c(N)c(C(=O)CSc2nc(C)cs2)c(=O)n(C)c1=O`, the AC50 is 10 µM (active). In the case of `O=C(CCN1CCc2ccccc2C1)Nc1ccc(F)cc1`, the AC50 is 7.94 µM (active).
